According to PubChem BioAssay AID1159580 (chemical genetic matrix, 2015):
Values joined by “and” are separate entries in the source; they are usually repeats but may differ in a detail not shown here. Identical values can stand only once. In all, about 5,500 compounds went through this assay and about 2,000 (36%) were called active. Another 18% or so got no clear call; they are omitted. Cut-off read from the data, not from the text of the source: active = normalized growth mostly below about 0.91 (no sharp cut-off); inconclusive = no clear call, values can overlap the other calls; inactive = mostly above about 0.92. Some of the results follow. More than one record can exist for a structure, and the calls need not agree.

Assay: chemical genetic growth profiling, strain panel (AID 1159580);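 note: tested at 20 µM; growth read once vehicle control cultures reached saturation at 30 °C; 1 = growth at the plate median or of vehicle wells; lower values mean less growth of the strain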
Conditions: S. cerevisiae deletion strains, growth OD

Measured: normalized growth

O=C1CCc2cc(OCCCCc3nnnn3C3CCCCC3)ccc2N1
active: locus YCL061C, strain MRC1 (second series), stronger effect = lower value 0.0772
0.998 (inactive) and 0.252 (active): locus YJR075W, strain HOC1, stronger effect = lower value
inactive: locus YAL013W, strain DEP1, stronger effect = lower value 1 | locus YAL021C, strain ccr4, stronger effect = lower value 0.996 | locus YAL026C, strain drs2, stronger effect = lower value 1.01 | locus YAL030W, strain snc1, stronger effect = lower value 0.985 | locus YAL040C, strain CLN3, stronger effect = lower value 1.01 | locus YBL061C, strain skt5, stronger effect = lower value 0.991 | locus YBR009C, strain hhf1, stronger effect = lower value 0.989 | locus YBR021W, strain FUR4, stronger effect = lower value 1.03 | locus YBR023C, strain chs3, stronger effect = lower value 1 | locus YBR171W, strain sec66, stronger effect = lower value 0.981 | locus YBR229C, strain ROT2, stronger effect = lower value 1 | locus YBR231C, strain swc5, stronger effect = lower value 0.99 | locus YBR279W, strain paf1, stronger effect = lower value 0.989 | locus YCL011C, strain gbp2, stronger effect = lower value 0.995 | locus YCL016C, strain dcc1, stronger effect = lower value 1 | locus YCL029C, strain bik1, stronger effect = lower value 0.988 | locus YCL061C, strain MRC1, stronger effect = lower value 0.988 | locus YCL069W, strain vba3, stronger effect = lower value 0.982 | locus YCR088W, strain abp1, stronger effect = lower value 0.992 | locus YDL005C, strain med2, stronger effect = lower value 0.983 | locus YDL035C, strain GPR1, stronger effect = lower value 1.01 | locus YDL040C, strain nat1, stronger effect = lower value 0.988 | locus YDL074C, strain BRE1, stronger effect = lower value 1.03 | locus YDL101C, strain DUN1, stronger effect = lower value 1 | locus YDL134C, strain PPH21, stronger effect = lower value 1.01 | locus YDL185W, strain tfp1, stronger effect = lower value 0.993 | locus YDL192W, strain arf1, stronger effect = lower value 0.971 | locus YDR001C, strain nth1, stronger effect = lower value 0.998 | locus YDR069C, strain doa4, stronger effect = lower value 0.987 | locus YDR101C, strain arx1, stronger effect = lower value 0.977 | locus YDR137W, strain rgp1, stronger effect = lower value 0.894 | locus YDR150W, strain NUM1, stronger effect = lower value 1.01 | locus YDR159W, strain sac3, stronger effect = lower value 0.978 | locus YDR162C, strain NBP2, stronger effect = lower value 1.02 | locus YDR195W, strain ref2 0.958 | locus YDR297W, strain sur2, stronger effect = lower value 0.995 | locus YDR318W, strain mcm21, stronger effect = lower value 1 | locus YDR334W, strain swr1, stronger effect = lower value 0.999 | locus YDR335W, strain msn5, stronger effect = lower value 0.981 | locus YDR388W, stronger effect = lower value 0.99 | locus YDR392W, strain spt3, stronger effect = lower value 0.984 | locus YDR502C, strain sam2, stronger effect = lower value 1.02 | locus YEL003W, strain gim4, stronger effect = lower value 1 | locus YEL037C, strain rad23, stronger effect = lower value 0.999 | locus YEL061C, strain CIN8 (second series), stronger effect = lower value 0.998 | locus YEL061C, strain CIN8, stronger effect = lower value 1 | locus YER002W, strain NOP16, stronger effect = lower value 1.01 | locus YER015W, strain faa2, stronger effect = lower value 0.997 | locus YER016W, strain bim1, stronger effect = lower value 0.993 | locus YER110C, stronger effect = lower value 0.993 | locus YER111C, strain swi4, stronger effect = lower value 0.979 | locus YER155C, strain BEM2 (second series), stronger effect = lower value 0.965 | locus YER155C, strain BEM2, stronger effect = lower value 1.02 | locus YER167W, strain BCK2, stronger effect = lower value 1 | locus YFR010W, strain ubp6, stronger effect = lower value 0.991 | locus YGL078C, strain dbp3, stronger effect = lower value 1 | locus YGL086W, strain mad1, stronger effect = lower value 1 | locus YGL167C, strain pmr1, stronger effect = lower value 0.986 | locus YGL173C, strain kem1, stronger effect = lower value 0.986 | locus YGL227W, strain vid30, stronger effect = lower value 0.985 | locus YGL240W, strain doc1, stronger effect = lower value 0.959 | locus YGL248W, strain PDE1, stronger effect = lower value 1 | locus YGL253W, strain hxk2, stronger effect = lower value 1 | locus YGR078C, strain PAC10, stronger effect = lower value 1.02 | locus YGR135W, strain pre9, stronger effect = lower value 0.997 | locus YGR229C, strain SMI1, stronger effect = lower value 1.01 | locus YGR252W, strain gcn5, stronger effect = lower value 0.956 | locus YHR013C, strain ard1, stronger effect = lower value 0.99 | locus YHR027C, strain rpn1, stronger effect = lower value 0.998 | locus YHR030C, strain SLT2, stronger effect = lower value 1 and 0.979 | locus YHR079C, strain IRE1 (second series), stronger effect = lower value 0.995 | locus YHR079C, strain IRE1, stronger effect = lower value 0.986 | locus YHR094C, strain hxt1, stronger effect = lower value 0.993 | locus YHR129C, strain ARP1, stronger effect = lower value 1 | locus YHR142W, strain chs7, stronger effect = lower value 1 | locus YHR200W, strain rpn10, stronger effect = lower value 0.995 | locus YIL066C, strain RNR3, stronger effect = lower value 1.01 | locus YIL073C, strain SPO22, stronger effect = lower value 0.989 | locus YIL125W, strain kgd1, stronger effect = lower value 1.01 | locus YIR030C, strain dcg1, stronger effect = lower value 0.998 | locus YJL092W, strain hpr5, stronger effect = lower value 0.996 | locus YJL095W, strain BCK1 (second series), stronger effect = lower value 0.984 | locus YJL095W, strain BCK1, stronger effect = lower value 1.01 and 0.989 | locus YJL115W, strain asf1, stronger effect = lower value 0.999 | locus YJL129C, strain trk1, stronger effect = lower value 0.973 | locus YJL134W, strain LCB3, stronger effect = lower value 1 | locus YJL154C, strain vps35, stronger effect = lower value 0.993 | locus YJL164C, strain tpk1, stronger effect = lower value 1 | locus YJL166W, strain qcr8, stronger effect = lower value 0.979 | locus YJL168C, strain set2, stronger effect = lower value 0.992 | locus YJL187C, strain SWE1 (second series), stronger effect = lower value 1.01 | locus YJR043C, strain POL32, stronger effect = lower value 1.01 | locus YJR066W, strain TOR1, stronger effect = lower value 0.942
